Inconclusive results are not listed. The source made the active and inactive calls. Unless noted, the call rests on the fitted dose curve; in most records, active means well fitted curve in the direction sought with a large enough effect in the repeat runs; inconclusive means weak or mixed curves; inactive means no such curve, though single readings can be large; an effect the other way counts as inactive or inconclusive.
What was measured:
[1] = qHTS assay to identify small molecule agonists of H2AX - cell viability counter screen (AID 1224847; calls by dose curve; further: nearly all actives have a fitted effect of over 30% in size; further: potency means the concentration at half of the fitted maximal effect;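 on activity change, negative = cytotoxicity: wild-type CHO-K1 cells; top concentration of the series differs between compounds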)
Procedure, shortened: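 Counter-screen for viability: CellTiter-Glo ATP luminescence read after 3 h compound treatment (15-point titration, 0.76% DMSO final) of CHO-K1 cells at 37C, with 30 min room-temperature reagent incubation.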

[2] = qHTS RealTime-Glo MT Cell Viability Assay in HepG2 cells - 24 hour (AID 1224867); further: nearly all actives have a fitted effect of over 50% in size
Procedure, shortened: (§1)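 Viability was tracked continuously by NanoLuc luminescence from prosubstrate reduced by living HepG2 cells, at successive time points over 40 h of compound exposure. Cells with reagent were preincubated 5 h at 37 °C before compound addition.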

[3] = qHTS RealTime-Glo MT Cell Viability Assay in HEK293 cells - 32 hour (AID 1224868); further: nearly all actives have a fitted effect of over 50% in size; further: potency means the concentration at half of the fitted maximal effect; on activity change, negative = cytotoxic: top concentration of the series differs between compounds
Procedure, shortened: (§2)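 Viability tracked continuously by luminescence as live cells reduce a prosubstrate for NanoLuc; HEK293 cells preincubated 5 h, compound-treated at 37 C, and read at 0, 8, 16, 24, 32 and 40 h.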

[4] = A CellTox Green Cytotoxicity Assay to monitor cytotoxicity in HEK293 cells - 0 hour (AID 1224869); further: nearly all actives have a fitted effect of over 50% in size
Procedure, shortened: (§3)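 Dead-cell fluorescence measured kinetically: asymmetric cyanine dye, HEK293, 600 cells/well, 5 h settle, 23 nL cpd/DMSO, 37 C, reads 0–40 h every 8 h.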

[5] = qHTS RealTime-Glo MT Cell Viability Assay in HepG2 cells - 40 hour (AID 1224870); further: nearly all actives have a fitted effect of over 50% in size
Procedure, shortened: (§4)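 HepG2 cells mixed with RealTime-Glo MT reagents (NanoLuc plus cell-permeant prosubstrate) were seeded at 600 cells/well, incubated 5 h at 37 C/5% CO2, then pinned with compounds in DMSO; nonlytic luminescence tracked viability during 40 h treatment.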

[6] = A CellTox Green Cytotoxicity Assay to monitor cytotoxicity in HEK293 cells - 40 hour (AID 1224871); further: nearly all actives have a fitted effect of over 45% in size
Procedure, shortened: as §3

[7] = qHTS RealTime-Glo MT Cell Viability Assay in HepG2 cells - 8 hour (AID 1224873); further: nearly all actives have a fitted effect of over 55% in size
Procedure, shortened: as §4

[8] = qHTS RealTime-Glo MT Cell Viability Assay in HEK293 cells - 40 hour (AID 1224874); settings: RealTime-Glo luminescence; max response: stronger effect = lower value; further: nearly all actives have a fitted effect of over 50% in size; further: potency means the concentration at half of the fitted maximal effect
Procedure, shortened: (§5)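 600 HEK293 cells per well, dispensed already mixed with RealTime-Glo MT reagents. Compound dosing came 5 h later. The same wells were read for luminescence at 0, 8, 16, 24, 32 and 40 h of exposure at 37 C.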

[9] = A CellTox Green Cytotoxicity Assay to monitor cytotoxicity in HEK293 cells - 24 hour (AID 1224875); further: series mostly up to about 77 µM; nearly all actives have a fitted effect of over 45% in size
Procedure, shortened: as §3

[10] = A CellTox Green Cytotoxicity Assay to monitor cytotoxicity in HepG2 cells - 16 hour (AID 1224876); further: nearly all actives have a fitted effect of over 45% in size
Procedure, shortened: (§6)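 First, HepG2 cells (600/well) mixed with reagent were plated; second, after 5 h at 37 C they received compounds via pintool; third, fluorescence was measured at 0 h through 40 h at 8 h intervals.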

[11] = A CellTox Green Cytotoxicity Assay to monitor cytotoxicity in HepG2 cells - 24 hour (AID 1224878); further: nearly all actives have a fitted effect of over 45% in size
Procedure, shortened: as §6

[12] = A CellTox Green Cytotoxicity Assay to monitor cytotoxicity in HepG2 cells - 40 hour (AID 1224879); further: nearly all actives have a fitted effect of over 40% in size
Procedure, shortened: as §6

[13] = qHTS RealTime-Glo MT Cell Viability Assay in HEK293 cells - 0 hour (AID 1224880)
Procedure, shortened: as §5

[14] = A CellTox Green Cytotoxicity Assay to monitor cytotoxicity in HepG2 cells - 32 hour (AID 1224883); further: nearly all actives have a fitted effect of over 50% in size
Procedure, shortened: as §6

[15] = qHTS RealTime-Glo MT Cell Viability Assay in HEK293 cells - 16 hour (AID 1224872)
Procedure, shortened: as §2

[16] = qHTS RealTime-Glo MT Cell Viability Assay in HepG2 cells - 32 hour (AID 1224877); further: nearly all actives have a fitted effect of over 55% in size
Procedure, shortened: as §1

[17] = A CellTox Green Cytotoxicity Assay to monitor cytotoxicity in HEK293 cells - 32 hour (AID 1224881); further: nearly all actives have a fitted effect of over 40% in size
Procedure, shortened: as §3

[18] = A CellTox Green Cytotoxicity Assay to monitor cytotoxicity in HepG2 cells - 0 hour (AID 1224882); further: nearly all actives have a fitted effect of over 35% in size
Procedure, shortened: as §6
On the % scale 0 is the no-effect control and ±100 the full control effect.

C=C[Si](C)(C)Cl
inactive: activity change, negative = cytotoxicity [1] -1.05% [at 14 µM] | activity change, negative = cytotoxicity [2] -0.615% [at 6.97 µM] | activity change, negative = cytotoxic [3] -3.52% [at 6.97 µM] | cytotoxicity [4] -1.84% [at 6.97 µM] | activity change, negative = cytotoxic [5] 24.3% [at 6.97 µM] | cytotoxicity increase [6] -9.04% [at 6.97 µM] | viability change, negative = cytotoxic [7] -15.7% [at 6.97 µM] | max response [8] -5.42% | activity change [9] -5.65% [at 6.97 µM, stronger effect = higher value] | cytotoxicity increase [10] -13.5% [at 6.97 µM] | cytotoxicity [11] -14.5% [at 6.97 µM] | cytotoxicity increase [12] -18.2% [at 6.97 µM] | activity change, negative = cytotoxicity [13] -5.88% [at 6.97 µM] | cytotoxicity increase [14] -16.4% [at 6.97 µM]

[Cl][Dy]([Cl])[Cl]
inactive: Potency [1] | Potency [2] | Potency [3] | Potency [4] | Potency [5] | Potency [6] | Potency [15] | Potency [7] | max response [8] -3.97% | Potency [9] | Potency [10] | Potency [16] | Potency [11] | Potency [12] | Potency [13] | Potency [17] | Potency [18] | Potency [14]

COCCC(=O)OC
inactive: Potency [1] | Potency [2] | Potency [3] | Potency [4] | Potency [5] | Potency [6] | Potency [15] | Potency [7] | max response [8] 1.08% | Potency [9] | Potency [10] | Potency [16] | Potency [11] | Potency [12] | Potency [13] | Potency [18] | Potency [14]

C=CC(=O)OCCOC1C2CCC1C1CC=CC12 (centres undefined)
inactive: activity change, negative = cytotoxicity [1] 1.49% [at 31.6 µM] | activity change, negative = cytotoxicity [2] 3.51% [at 15.8 µM] | activity change, negative = cytotoxic [3] 0.499% [at 15.8 µM] | cytotoxicity [4] -3.9% [at 15.8 µM] | activity change, negative = cytotoxic [5] 5.7% [at 15.8 µM] | cytotoxicity increase [6] -0.257% [at 15.8 µM] | viability change, negative = cytotoxic [7] 0.124% [at 15.8 µM] | max response [8] 6.38% | activity change [9] 0.179% [at 15.8 µM, stronger effect = higher value] | cytotoxicity increase [10] -1.04% [at 15.8 µM] | cytotoxicity [11] -5.89% [at 15.8 µM] | cytotoxicity increase [12] -11.6% [at 15.8 µM] | activity change, negative = cytotoxicity [13] 4.39% [at 15.8 µM] | cytotoxicity increase [17] -0.486% [at 15.8 µM] | cytotoxicity [18] -3.66% [at 15.8 µM] | cytotoxicity increase [14] -7.81% [at 15.8 µM]

CCN(CC)c1ccc(N=Nc2ccccc2)cc1
active: Potency [1] 113 µM | Potency [3] 49 µM | Potency [8] 54.9 µM
inactive: Potency [2] | Potency [4] | Potency [5] | Potency [6] | Potency [7] | Potency [9] | Potency [10] | Potency [12] | Potency [17] | Potency [18] | Potency [14]

CCOC(=O)[C@H](C)O
inactive: Potency [1] | Potency [2] | Potency [3] | Potency [4] | Potency [5] | Potency [6] | Potency [15] | Potency [7] | max response [8] 7.55% | Potency [9] | Potency [10] | Potency [16] | Potency [11] | Potency [12] | Potency [13] | Potency [17] | Potency [14]

CCOC(=O)OC(=O)OCC
inactive: Potency [1] | Potency [2] | Potency [3] | Potency [4] | Potency [5] | Potency [6] | Potency [15] | Potency [7] | max response [8] 18.5% | Potency [9] | Potency [10] | Potency [16] | Potency [11] | Potency [12] | Potency [17] | Potency [14]

CCc1cccc(C)c1N(C(=O)C(=O)O)C(C)COC (centres undefined)
inactive: Potency [1] | Potency [2] | Potency [3] | Potency [4] | Potency [5] | Potency [6] | Potency [7] | max response [8] 10.9% | Potency [9] | Potency [10] | Potency [16] | Potency [12] | Potency [13] | Potency [17] | Potency [18] | Potency [14]

O=c1cc[nH]cc1
inactive: Potency [1] | Potency [2] | Potency [3] | Potency [4] | Potency [5] | Potency [15] | Potency [7] | max response [8] 1.32% | Potency [9] | Potency [10] | Potency [16] | Potency [11] | Potency [12] | Potency [13] | Potency [18] | Potency [14]

ClC(c1ccccc1)(c1ccccc1)c1ccccc1
inactive: Potency [1] | Potency [2] | Potency [3] | Potency [4] | Potency [5] | Potency [15] | Potency [7] | max response [8] -24.6% | Potency [9] | Potency [10] | Potency [16] | Potency [12] | Potency [13] | Potency [17] | Potency [18] | Potency [14]

COc1cc2ncnc(Nc3cccc(Cl)c3)c2cc1OC
inactive: activity change, negative = cytotoxicity [1] 1.51% [at 31.6 µM] | activity change, negative = cytotoxicity [2] -0.467% [at 15.8 µM] | activity change, negative = cytotoxic [3] 0.667% [at 15.8 µM] | cytotoxicity [4] -7.5% [at 15.8 µM] | activity change, negative = cytotoxic [5] 25.7% [at 15.8 µM] | cytotoxicity increase [6] -0.731% [at 15.8 µM] | activity change, negative = cytotoxicity [15] -3.69% [at 15.8 µM] | viability change, negative = cytotoxic [7] -19.1% [at 15.8 µM] | max response [8] -0.219% | activity change [9] -0.939% [at 15.8 µM, stronger effect = higher value] | cytotoxicity increase [10] -17.7% [at 15.8 µM] | cytotoxicity [11] -17.9% [at 15.8 µM] | cytotoxicity increase [12] -19.3% [at 15.8 µM] | activity change, negative = cytotoxicity [13] -2.52% [at 15.8 µM] | cytotoxicity [18] -14.6% [at 15.8 µM] | cytotoxicity increase [14] -17.4% [at 15.8 µM]

COc1cc(C(C)C)ccc1C
inactive: activity change, negative = cytotoxicity [1] 1.56% [at 31.6 µM] | activity change, negative = cytotoxicity [2] 0.531% [at 15.8 µM] | activity change, negative = cytotoxic [3] 4.56% [at 15.8 µM] | cytotoxicity [4] -0.495% [at 15.8 µM] | activity change, negative = cytotoxic [5] 19.4% [at 15.8 µM] | cytotoxicity increase [6] -5.42% [at 15.8 µM] | activity change, negative = cytotoxicity [15] -1.07% [at 15.8 µM] | viability change, negative = cytotoxic [7] -7.86% [at 15.8 µM] | max response [8] -0.423% | activity change [9] -1.5% [at 15.8 µM, stronger effect = higher value] | cytotoxicity increase [10] -12.9% [at 15.8 µM] | cytotoxicity [11] -14.9% [at 15.8 µM] | cytotoxicity increase [12] -18.2% [at 15.8 µM] | activity change, negative = cytotoxicity [13] 6.56% [at 15.8 µM] | cytotoxicity increase [17] -4.81% [at 15.8 µM] | cytotoxicity [18] -8.39% [at 15.8 µM] | cytotoxicity increase [14] -14.3% [at 15.8 µM]

Nc1cc([N+](=O)[O-])cc(Cl)c1O
inactive: Potency [1] | Potency [2] | Potency [3] | Potency [4] | Potency [5] | Potency [6] | Potency [15] | Potency [7] | max response [8] -6.05% | Potency [9] | Potency [10] | Potency [16] | Potency [11] | Potency [12] | Potency [13] | Potency [14]

Reference: PubChem BioAssay (Tox21)
